According to PubChem BioAssay (NCATS):
Results filed as inconclusive are left out. A call without a number means that no potency is given here. Active and inactive are the calls of the source. The call rests on the fitted dose curve; in most records, active means well fitted inhibition curve with a large enough effect in the repeat runs; inconclusive means weak or mixed curves; inactive means no such curve, though single readings can be large or run the other way.
Potency means the concentration at half of the fitted maximal effect.

What follows are compounds tested against Cytochrome P450 2C9 (Homo sapiens) (UniProt P11712) (assay: Cytochrome P450 family 2 subfamily C member 9 (CYP2C9) small molecule antagonists: luciferase biochemical (cell-free) qHTS assay (AID 1645842; further: nearly all actives have a fitted effect of over 55% in size)). Details: P450-Glo CYP2C9 enzyme assay, luciferin luminescence; series mostly up to 57.4 µM.
Chain of Cytochrome P450 2C9 (Homo sapiens) (P11712 whole entry, looked up): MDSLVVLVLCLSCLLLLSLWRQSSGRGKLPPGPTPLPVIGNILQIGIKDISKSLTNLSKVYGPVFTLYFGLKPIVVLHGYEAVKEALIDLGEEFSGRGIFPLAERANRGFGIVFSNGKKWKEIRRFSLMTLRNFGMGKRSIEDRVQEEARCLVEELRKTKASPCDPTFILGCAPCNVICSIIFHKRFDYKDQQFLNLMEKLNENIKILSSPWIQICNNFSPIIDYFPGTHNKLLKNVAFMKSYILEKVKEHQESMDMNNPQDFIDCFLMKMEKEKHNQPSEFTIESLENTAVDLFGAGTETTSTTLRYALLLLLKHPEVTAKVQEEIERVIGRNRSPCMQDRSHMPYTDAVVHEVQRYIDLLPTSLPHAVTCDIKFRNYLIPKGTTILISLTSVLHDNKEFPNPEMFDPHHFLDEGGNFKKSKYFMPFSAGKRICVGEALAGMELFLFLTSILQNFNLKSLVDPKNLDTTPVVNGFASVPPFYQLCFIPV
Method: National Center for Advancing Translational Sciences [NCATS] Assay Overview: Cytochrome P450 (CYP) enzymes are membrane-bound hemeproteins that play a key role in metabolism of drugs and xenobiotics. Assaying the effect of chemicals on CYP isozymes is useful to minimize the adverse drug reactions and toxicities in drug development process. Chemical compounds were tested for their effect on CYP enzyme activities by using P450-Glo (TM) screening systems (Promega Corporation, Madison, WI). These systems provide a luminescent method containing proluciferin substrates and are converted to luciferin products by CYP isozymes. The luciferin products formed are detected with a luciferin detection reagent, and the amount of light produced is proportional to CYP activity. P450-Glo (TM) CYP2C9 screening system (Catalog. No. V9790) was used to detect the compounds that interfere in CYP2C9 activity.
Assay Protocol Summary: Two ul of enzyme-substrate mix supplemented with 0.4% Bovine Serum Albumin was dispensed into medium binding white/solid 1536-well plates (Greiner Bio-One North America Inc., Monroe, NC) using a Flying Reagent Dispenser (FRD, Aurora Discovery, San Diego, CA). […] The assay plates were incubated at room temperature for 10 min. Then 2 ul of NADPH regeneration solution was added to each well of the assay plates using an FRD and incubated at 37C for 1 h. The reaction was stopped by adding 4 ul of detection reagent using an FRD and after 20 min incubation at room temperature, the luminescence signal was measured using a ViewLux plate reader (Perkin Elmer, Shelton, CT). Data were expressed as relative luminescence units.
With `Cc1c(Cl)cccc1S(=O)(=O)Nc1nc(CC(=O)N2CCN(C)CC2)cs1` the Potency was 21.3 µM (active).
With `COc1cc(C)[nH]c(=O)c1CNC(=O)c1c(C)n([C@H](C)C2CCOCC2)c2ccccc12` the Potency was 13.5 µM (active).
`Cc1cccc(NC(=O)N[C@@H]2N=C(c3ccccc3)c3ccccc3N(C)C2=O)c1` was tested, and the Potency was 12 µM (active).
For `O=[N+]([O-])C(Br)(CO)CO`, the Potency was 6.74 µM (active).
With `OC1(c2ccc(Cl)cc2)c2ccccc2C2=NCCN21` (centres undefined) the Potency was 15.1 µM (active).
In the case of `Cn1ncnc1COc1nn2c(-c3c(F)cccc3F)nnc2cc1C1CCC1`, the Potency is reported as 6.74 µM (active).
With `COCC(C)N(C(=O)CCl)c1c(C)csc1C` (centres undefined) the Potency was 13.5 µM (active).
For `CC(C)(C)c1cc(C(C)(C)C)c2c(c1)C(O)(C(F)(F)F)C(=O)O2` (centres undefined), the Potency was 21.3 µM (active).
With `C[CH2][Hg][S]c1ccccc1C(=O)O` the Potency was 3.47 µM (active).
With `Cc1cn(C[C@H](N)C(=O)O)c(=O)n(Cc2cc(-c3ccccc3)sc2C(=O)O)c1=O` the Potency was “inactive”.
`CC(C)(C)c1cc(O)ccc1O` was tested, and the Potency was 12 µM (active).
In the case of `C[C@@](O)(COc1ccc(C#N)cc1)C(=O)Nc1ccc(C#N)c(C(F)(F)F)c1`, the Potency is reported as 1.51 µM (active).
For `CC1CCC(C(C)C)C(OC(=O)c2ccccc2N)C1` (centres undefined), the Potency was 2.68 µM (active).
With `Clc1ccc(OCC2=NCCN2)cc1Cl` the Potency was “inactive”.
With `COc1ccccc1CN[C@H]1C2CCN(CC2)[C@H]1C(c1ccccc1)c1ccccc1` the Potency was “inactive”.
With `CCOc1ccccc1-n1c(C(C)N2CCN(C(=O)COc3ccc(Cl)cc3)CC2)nc2ccccc2c1=O` (centres undefined) the Potency was 13.5 µM (active).
`C[C@H](NC(=O)Cc1cc(F)cc(F)c1)C(=O)N[C@@H]1N=C(c2ccccc2)c2ccccc2N(C)C1=O` was tested, and the Potency was “inactive”.
For `C#CC(C)(O)CC` (centres undefined), the Potency was “inactive”.
With `CC(N)Cc1c[nH]c2ccccc12` (centres undefined) the Potency was “inactive”.
`ClC1C(Cl)C(Cl)C(Cl)C(Cl)C1Cl` (centres undefined) was tested, and the Potency was “inactive”.
In the case of `O=C(NC(=O)c1c(F)cccc1F)Nc1ccc(Cl)c(Oc2ncc(C(F)(F)F)cc2Cl)c1`, the Potency is reported as 1.9 µM (active).
In the case of `CCc1[nH]c2ccc(OC)cc2c1CCN(C)C`, the Potency is reported as “inactive”.
In the case of `CN(C)CCc1c[nH]c2ccc(CN3CCN(C)S3(=O)=O)cc12`, the Potency is reported as “inactive”.
For `CCCCNCC(O)c1ccc(O)cc1` (centres undefined), the Potency was “inactive”.
In the case of `COC(=O)N1CCN(C(=O)Cc2ccc(Cl)c(Cl)c2)[C@@H](CN2CCCC2)C1`, the Potency is reported as “inactive”.
`CCCCCOc1cc2c(cc1-c1cc(/C=C/C(=O)O)ccc1O)C(C)(C)CCC2(C)C` was tested, and the Potency was 12 µM (active).
For `CCc1c(C(=O)C(N)=O)c2c(OCC(=O)OC)cccc2n1Cc1ccccc1`, the Potency was 13.5 µM (active).
In the case of `OCCCCC#Cc1cncc(OC[C@@H]2CCN2)c1`, the Potency is reported as “inactive”.
`CCCC(C)C1(CC)C(=O)NC(=O)NC1=O` (centres undefined) was tested, and the Potency was “inactive”.
In the case of `CCNCC(O)c1cccc(O)c1` (centres undefined), the Potency is reported as “inactive”.
`NCC(O)c1cccc(O)c1` (centres undefined) was tested, and the Potency was “inactive”.
`O=C1C2CC=CCC2C(=O)N1SC(Cl)(Cl)Cl` (centres undefined) was tested, and the Potency was 6.74 µM (active).
In the case of `COc1cc(CCNCc2ccccc2O)c(OC)cc1C#N`, the Potency is reported as 9.52 µM (active).
For `COc1ccc(OC)c(C(O)C(C)N)c1` (centres undefined), the Potency was “inactive”.
`Cc1cc(C(=O)CN2CCCC2)c(C)n1-c1ccc(F)cc1` was tested, and the Potency was “inactive”.
With `CC(Cc1ccccc1)NC=O` (centres undefined) the Potency was “inactive”.
`CCCCCCn1c(=O)c(C(=O)Nc2ccc(C(=O)OCCC)cc2)c(O)c2ccccc21` was tested, and the Potency was “inactive”.
For `CN1CCC[C@@H]1Cc1c[nH]c2ccc(Nc3ncccc3[N+](=O)[O-])cc12`, the Potency was 19 µM (active).
With `CC(C)[C@@H](CN1CC[C@@](C)(c2cccc(O)c2)[C@@H](C)C1)NC(=O)[C@H]1Cc2ccc(O)cc2CN1` the Potency was “inactive”.
